Assay outcomes from PubChem BioAssay.
This is a sample that favours compounds with a hit; in the whole collection about 3.5% have one here.
MITF inh: MITF inhibitors, primary screen, biochemical, AlphaScreen, human. AlphaScreen MITF homodimerization, bead proximity signal. inhibition, % at 2.6 µM. 650,000 tested, 0.91% active. AID 1259374, 2018; in the data active means inhibition above about 50%
Target sequence (O75030 whole entry, looked up): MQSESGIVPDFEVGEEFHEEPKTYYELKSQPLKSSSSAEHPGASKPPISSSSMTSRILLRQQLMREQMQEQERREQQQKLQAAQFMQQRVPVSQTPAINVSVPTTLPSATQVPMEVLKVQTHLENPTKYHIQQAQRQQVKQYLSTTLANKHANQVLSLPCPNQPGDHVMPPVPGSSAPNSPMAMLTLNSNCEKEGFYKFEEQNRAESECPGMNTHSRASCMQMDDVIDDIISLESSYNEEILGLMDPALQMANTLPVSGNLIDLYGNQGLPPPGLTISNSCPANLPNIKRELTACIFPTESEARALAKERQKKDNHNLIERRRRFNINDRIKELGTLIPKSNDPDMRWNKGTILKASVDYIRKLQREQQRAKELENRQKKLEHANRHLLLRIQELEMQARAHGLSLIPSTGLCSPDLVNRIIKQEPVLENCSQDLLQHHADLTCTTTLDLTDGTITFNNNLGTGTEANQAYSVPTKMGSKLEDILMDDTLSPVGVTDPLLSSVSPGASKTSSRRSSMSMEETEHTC
TEAD-YAP inh: TEAD-YAP interaction inhibition, primary screen, TEAD-YAP interaction inhibitor project, luminescence, HEK-TIYL cells; inhibition, % at 9.12 µM; TEAD-Gal4/YAP UAS-luciferase luminescence; 640,000 tested, 1.4% active; AID 1259422, 2018; in the data active means inhibition above about 32%
FBW7 act: FBW7 E3 ligase activators, primary screen, biochemical, AlphaScreen, human; AlphaScreen FBW7–phospho-cyclin E peptide binding, activator screen; normalized activity (activation), % at 26.1 µM; 650,000 tested, 0.13% active; AID 1259310, 2017; in the data active means normalized activity above about 1.9%;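 further: purified mutant Fbw7 with reduced substrate affinity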
GPR151 activ: activators of human GPR151, primary screen, cell-based, PathHunter beta-arrestin, luminescence; G-protein coupled receptor 151 (Homo sapiens), Q8TDV0; PathHunter beta-arrestin GPR151 cells; activation, % at 11.2 µM; 650,000 tested, 1% active; in the data active means activation above about 4.9%
GPR151 conf act: GPR151 activators, triplicate retest, confirmation, cell-based, PathHunter beta-arrestin, luminescence | activation, % at 11.2 µM | 6,700 tested, under 10 active | shares compounds with GPR151 activ | GPR151 PathHunter beta-arrestin cells, 90 min; % of EA-reagent control over plate median;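 active means mean percent activation across replicates above the confirmation screen cutoff of 4.91%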
GPR119 counter: GPR119 activators in beta-arrestin cells, counter-screen for GPR151 activator project, cell-based, PathHunter beta-arrestin, luminescence, triplicate; activation, % at 11.2 µM; shares compounds with GPR151 activ; 6,700 tested, 0.3% active; 90 min; 0 = compound-well median, 100 = enzyme-acceptor control;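 active means mean percent activation in the counterscreen above 29.09%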;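 further: counterscreen on off-target GPR119 to flag nonselective hits from the GPR151 activator screen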
A number is an active result; 0 = inactive; - = no result shown.

SMILES	MITF inh	TEAD-YAP inh	FBW7 act	GPR151 activ	GPR151 conf act	GPR119 counter
CCOC(=O)C1=C(c2ccc(F)cc2)C(=O)c2ccccc2C1=O	0	0	0	0	-	-
Cc1ccc(C)c(OCC(=O)NCCCN(C)C)c1	0	0	0	9.1	0	0
O=C1NC(=S)NC(=O)C1=Cc1cccc(OC(=O)c2ccc(Cl)cc2)c1	0	0	0	5.9	0	0
COc1ccc2oc(=NCc3ccccc3)c(C(N)=O)cc2c1	0	0	0	0	-	-
C=CCNC(=O)CN1CCC(O)(c2ccccc2)CC1	0	0	0	0	-	-
Cc1cc2c(cc1S(=O)(=O)Nc1ncccc1C)OCCN2C	0	0	0	6.3	0	0
COC(=O)c1ccc(NC(=O)c2c(NCc3ccc(C)o3)sc3c2CCCC3)cc1	0	0	0	8.1	0	0
COc1ccccc1-c1c(C(F)(F)F)oc2cc(OC(=O)C(C)C)ccc2c1=O	0	0	0	0	-	-
CCn1nnnc1SCC(=O)N1CCN(C(=O)c2ccco2)CC1	0	0	0	5.0	0	0
CCCS(=O)(=O)Nc1ccc(S(=O)(=O)Nc2nc(C)cc(C)n2)cc1	0	0	0	0	-	-
COC(=O)c1ccc(NC(=O)CSc2nnc3[nH]c(=O)c(C)c(C)n23)cc1	0	0	0	0	-	-
CC(C)[C@@H](CO)Nc1ccc2ncc(-c3cccc4ccccc34)n2n1	0	0	0	0	-	-
NC(=O)C1CCN(C(=O)CSCc2c(Cl)cccc2Cl)CC1	0	0	0	6.1	0	0
O=C(NCCc1nnc2n1CCN(Cc1ccccc1-c1ccco1)CC2)C1CCCO1 (stereo unspecified)	0	0	0	7.1	0	0
CCC(Sc1nc2ccsc2c(=O)n1CCC(C)C)C(=O)Nc1ccc2c(c1)OCO2 (stereo unspecified)	0	0	0	0	-	-
NC(=O)c1cc2ccccc2cc1Nc1ccnc(Nc2ccc(N3CCOCC3)cc2)c1	0	83	0	6.5	0	0
Cc1ccc(C2CC(c3cccs3)=NN2C(=O)CSc2nnc(CNC(=O)c3ccccc3F)n2C)cc1 (stereo unspecified)	0	0	0	0	-	-
Oc1ccc(CCNc2nc(NCc3ccc4c(c3)OCO4)nc3c2ncn3C2CCCCC2)cc1	0	0	0	17.2	0	0
COc1ccc(S(=O)(=O)N2CCN(c3ccccc3F)CC2)cc1Cl	0	0	0	12	0	0
COc1cc(NC(=O)c2cccc(-n3cc(Nc4cnnn4-c4ccccc4)cn3)c2)ccc1N1CCOCC1	0	0	0	0	-	-
CC(Sc1nnc(-c2ccncc2)o1)C(N)=O (stereo unspecified)	0	0	0	0	-	-
CC(C)(c1ccccc1)c1ccc(OC(=O)Nc2ccc(Cl)c(Cl)c2)cc1	0	0	0	5.4	0	0
COc1ccc(CN2CCN(Cc3ccc(F)cc3)CC2)cc1OC	0	0	0	0	-	-
